# Measurements as given in the supplement of paper PMC8975748.
# Where a name gives a salt, the structure may show the parent alone.
# Tested on: Saccharomyces cerevisiae BY4741 SeMeCo community
# Experiment: z-score of subpopulation abundance vs DMSO median, subpopulation auxotrophic for HU; higher = larger share of this subpopulation than in DMSO controls
# Settings: 10 µM; 24 h; SM minimal medium; subpopulation (auxotrophy): HU
# Method: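 Fluorescent four-plasmid SeMeCo (self-establishing metabolically cooperating S. cerevisiae BY4741 community; plasmids pH-mRuby2, pL-mWasabi, pU-eCFP, pM-TagRFP657) was grown 24 h in minimal SM medium with each Selleck FDA-approved drug at 10 µM in 384-well plates. Cells were fixed and imaged by high-content confocal microscopy. For each auxotrophic subpopulation (and the prototroph), a z-score gives the deviation from the DMSO vehicle-control population median.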
row,SMILES,z-score of subpopulation abundance
1,CCn1cc(C(=O)O)c(=O)c2cc(F)c(N3CCNCC3)nc21 [Enoxacin],-0.82
2,COc1cc(NS(=O)(=O)c2ccc(N)cc2)ncn1 [Sulfamonomethoxine],0.5
3,CCN(CC)CCOC(=O)c1ccc(N)cc1 [Procaine HCl],-0.49
4,Cc1ccc(S(=O)(=O)NC(=O)NN2CC3CCCC3C2)cc1 (stereo not given) [Gliclazide],-0.25
5,CCN(CC)CCOCCOC(=O)C1(c2ccccc2)CCCC1 [Pentoxyverine Citrate],-0.94
6,O=C(O)c1ccccc1C(=O)Nc1ccc(S(=O)(=O)Nc2nccs2)cc1 [Phthalylsulfathiazole],1.23
7,CCN1CCN(C(=O)N[C@@H](C(=O)N[C@@H]2C(=O)N3C(C(=O)O)=C(CSc4nnnn4C)CS[C@H]23)c2ccc(O)cc2)C(=O)C1=O [Cefoperazone],-0.48
8,NC(=O)[C@@H]1CC[C@@H]2CN1C(=O)N2OS(=O)(=O)O [Avibactam sodium],-0.2
9,CC(C)C(=O)Oc1ccc(CO)cc1[C@H](CCN(C(C)C)C(C)C)c1ccccc1 [Fesoterodine Fumarate],-0.72
10,O=C(Nc1cc(Cl)cc(Cl)c1O)c1c(O)c(Cl)cc(Cl)c1Cl [Oxyclozanide],-1.36
11,CO/N=C(/C(=O)N[C@@H]1C(=O)N2C(C(=O)OCOC(=O)C(C)(C)C)=C(C)CS[C@H]12)c1csc(N)n1 [Cefetamet pivoxil hydrochloride],0.78
12,CN1CC2c3ccccc3Oc3ccc(Cl)cc3C2C1 (stereo not given) [Asenapine maleate],-0.59
13,CCCN[C@H]1CCc2nc(N)sc2C1 [Pramipexole],1.27
14,CC(=O)Oc1ccccc1C(=O)O [Aspirin],-0.71
15,COc1cccc(CCc2ccccc2OCC(CN(C)C)OC(=O)CCC(=O)O)c1 (stereo not given) [Sarpogrelate hydrochloride],-0.27
16,CCCc1cc(C(N)=S)ccn1 [Protionamide],-0.73
17,O=C(O)CCc1nc(-c2ccccc2)c(-c2ccccc2)o1 [Oxaprozin],-1.46
18,CN1C(C(=O)Nc2ccccn2)=C(O)c2ccccc2S1(=O)=O [Piroxicam],-0.6
19,c1cnc(N2CCN(Cc3ccc4c(c3)OCO4)CC2)nc1 [Piribedil],-0.25
20,O=C1C(CC[S+]([O-])c2ccccc2)C(=O)N(c2ccccc2)N1c1ccccc1 (racemic) [(+/-)-Sulfinpyrazone],-0.49

row,SMILES,z-score of subpopulation abundance
1,O=C1[C@H]2CCCC[C@H]2C(=O)N1CCCCN1CCN(c2nsc3ccccc23)CC1 [Perospirone hydrochloride],0.13
2,C[C@](N)(Cc1ccc(O)c(O)c1)C(=O)O [Methyldopa],-0.06
3,N#Cc1ccc(Oc2ccc3c(c2)COB3O)cc1 [Crisaborole (AN2728)],3.15
4,CCC[C@@H]1C[C@@H](C(=O)N[C@@H]([C@H]2O[C@H](SC)[C@H](OP(=O)(O)O)[C@@H](O)[C@H]2O)[C@H](C)Cl)N(C)C1 [Clindamycin Phosphate],-0.25
5,CC(C)Cc1ccc(C(C)C(=O)O)cc1 (stereo not given) [Ibuprofen Lysine],-2.64
6,CN1[C@@H]2CC[C@H]1C[C@@H](OC(c1ccccc1)c1ccccc1)C2 [Benztropine mesylate],-0.54
7,C#CCN[C@@H]1CCc2ccccc21 [Rasagiline],0
8,C[C@H]1NCc2cc(-c3ccc4c(=O)c(C(=O)O)cn(C5CC5)c4c3OC(F)F)ccc21 [Garenoxacin],0.7
9,CC(C)c1c(C(=O)Nc2ccccc2)c(-c2ccccc2)c(-c2ccc(F)cc2)n1CC[C@@H](O)C[C@@H](O)CC(=O)O [Atorvastatin Calcium],7.9
10,CCN1CC(CCN2CCOCC2)C(c2ccccc2)(c2ccccc2)C1=O (stereo not given) [Doxapram HCl],-0.57
11,C1CCN2C[C@@H]3C[C@@H](CN4CCCC[C@@H]34)[C@H]2C1 [(-)-Sparteine Sulfate],-0.03
12,Cc1cc(NS(=O)(=O)c2ccc(N)cc2)nc(C)n1 [sulfaisodimidine],0.09
13,CCN(Cc1ccncc1)C(=O)C(CO)c1ccccc1 (stereo not given) [Tropicamide],0.5
14,Cc1c(C)c2c(c(C)c1O)CCC(C)(CCCC(C)CCCC(C)CCCC(C)C)O2 (stereo not given) [Vitamin E],0.51
15,c1ccc2[nH]c(-c3cscn3)nc2c1 [Thiabendazole],-0.69
16,N=C(N)NC(=O)c1nc(Cl)c(N)nc1N [Amiloride HCl],-2.41
17,O=c1[nH]cnc2c1ncn2[C@@H]1O[C@H](CO)[C@@H](O)[C@H]1O [Isoprinosine],-0.35
18,Clc1ccc(CCC(Cn2ccnc2)Sc2c(Cl)cccc2Cl)cc1 (stereo not given) [Butoconazole],7.63
19,CCCNC(C)C(=O)Nc1ccccc1C (stereo not given) [Prilocaine],0.57
20,Cc1cc(=O)n(-c2ccccc2)n1C [Antipyrine],-0.64
